# Sampled rows, rich in hits. Any-hit rate of the full collection: about 1.1%.
# S1P2 ag – S1P2 (human) receptor agonism. AID 729. S1P2-expressing cell line, agonist reporter read-out. activation, % at 4.5 µM. 97,000 tested, 0.46% active. O95136; in the data active = activation above about 16%;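 also: 0% = vehicle low control and 100% = maximal reference agonist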
# GALR2 antag – GALR2 (human) receptor antagonism; O43603; GALR2-expressing cells, antagonist mode; inhibition, % at 4 µM; 140,000 tested, 0.39% active; AID 828; in the data active = inhibition above about 27%;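 also: cells stimulated with galanin 1-16 at roughly its EC80; 0% = agonist challenge control and 100% = basal control without agonist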
# Target sequence (O43603 whole entry, looked up): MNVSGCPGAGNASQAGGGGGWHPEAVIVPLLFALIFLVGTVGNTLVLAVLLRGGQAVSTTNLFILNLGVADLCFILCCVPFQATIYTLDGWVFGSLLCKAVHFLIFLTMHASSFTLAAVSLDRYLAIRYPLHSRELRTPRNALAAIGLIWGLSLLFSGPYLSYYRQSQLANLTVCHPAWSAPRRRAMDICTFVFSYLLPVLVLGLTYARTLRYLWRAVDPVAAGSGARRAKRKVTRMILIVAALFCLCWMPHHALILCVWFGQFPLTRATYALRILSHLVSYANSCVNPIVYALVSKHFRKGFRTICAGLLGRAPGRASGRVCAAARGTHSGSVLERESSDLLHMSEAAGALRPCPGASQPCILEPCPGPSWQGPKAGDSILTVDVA
# S1P2 blocker – blocks the human S1P2 receptor. cell-based S1P2 antagonist assay, inhibition at 5 uM. 97,000 tested, 0.21% active. O95136. inhibition, % at 5 µM. AID 736; in the data active = inhibition above about 45%;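 also: CRE beta-lactamase reporter cells expressing human S1P2 stimulated with S1P; 0% = agonist at EC80 alone and 100% = agonist plus reference antagonist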
# GALR2 ag – agonists of human galanin receptor 2 (GALR2). AID 803. GALR2-expressing cells, agonist activation read-out. activation, % (concentration not given with the values). 140,000 tested, 0.48% active; in the data active = activation above about 5%, passing the limit was not always enough;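 also: 0% = vehicle buffer wells and 100% = reference agonist at full effect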
# GALR2 agon conf – confirmation of human galanin receptor 2 (GALR2) agonists; activation, % at 5.6 µM; GALR2-expressing cells, agonist activation; shares compounds with GALR2 ag; 460 tested, 10% active; in the data active = activation above about 8.4%;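 also: 0% = buffer-only vehicle wells and 100% = full reference agonist response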
# BLA act counter – counter-screen for GALR2 agonists: beta-lactamase reporter activators; CHO NFAT-bla reporter, beta-lactamase FRET activation; 460 tested, 10% active; shares compounds with GALR2 ag; activation, % at 5.6 µM;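 active = activation above the screen-wide mean activation plus 3 SD, cut at about 8% in these data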;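 also: 0% = DMSO with PBS wells and 100% = thapsigargin positive control wells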
# Active calls of the source: *; . = no result shown.
SMILES,S1P2 ag,GALR2 antag,S1P2 blocker,GALR2 ag,GALR2 agon conf,BLA act counter
CC(C)(C)OC(=O)C(Cc1ccc(OC(C)(C)C)cc1)NC(=O)CNC(=O)OCc1ccccc1 (stereo not drawn),.,-4.1,.,-0.7,.,.
COc1cccc(OC)c1C(=O)NC(=S)Nc1cc(-c2nc3ccccc3[nH]2)ccc1Cl,.,2.8,.,-0.8,.,.
COc1ccc(-c2cc(-c3cc(OC)ccc3O)[nH]n2)cc1,-5.3,12.5,-15.1,-3.4,.,.
COc1ccc(CCn2c(N)c(C(=O)NCc3ccco3)c3nc4ccccc4nc32)cc1,.,4.5,.,1.0,.,.
COc1ccc(CCn2c(N)c(C(=O)NCc3ccco3)c3nc4ccccc4nc32)cc1OC,15.6,3.7,-16.2,12.0*,4.0,9.9*
COC(=O)C1=C(C)Nc2ncnn2C1c1ccc(OCc2ccccc2)cc1 (stereo not drawn),.,0.0,.,104.4*,0.0,-0.6
O=C(NCc1ccccc1)c1ccco1,-1.2,-9.6,-20.0,-1.4,.,.
CCOC(=O)c1ccc(NC(=S)N2CCSC2c2ccc(Br)cc2)cc1 (stereo not drawn),.,-1.5,.,17.2*,17.3*,37.8*
CCNc1nc(NCC)n2c(SCc3ccc(F)cc3)nnc2n1,-2.0,-7.1,3.8,-0.9,.,.
COc1cccc(-c2cc(C(=O)NCCCn3ccnc3)no2)c1,-5.4,-11.4,-6.9,-2.7,.,.
Cc1ccc(C)c(NC(=O)/C(C#N)=C/c2cn(CC(=O)NCc3ccco3)c3ccccc23)c1,.,-9.3,.,69.6*,27.4*,27.5*
CCC(C)(C)NC(=O)C(c1cccn1C)N(Cc1ccc(OC)cc1)C(=O)Cn1nnc2ccccc21 (stereo not drawn),-1.9,1.4,2.9,8.6,6.5,6.5
O=C(N/N=C/c1c(F)cccc1Cl)c1ccc(Cn2cc(Br)cn2)o1,.,14.5,.,40.0*,-0.7,-2.8
CC(C)Nc1ncnc2c1cnn2-c1ccccc1,-3.0,8.7,21.1,-1.5,.,.
COc1ccc(CCNC(=O)CSc2nncs2)cc1,.,-1.5,.,0.6,.,.
CCc1ccc(NC(=O)CSc2nnc(CC)c(CC)n2)cc1,-1.7,-6.7,-32.5,22.1*,-1.3,-4.0
N#C/C(=C\c1ccc(OC(=O)c2cccs2)cc1)c1nc2ccccc2[nH]1,.,-7.7,.,-1.5,.,.
Brc1ccc(-c2nc(N/N=C/c3cccnc3)c3ccccc3n2)cc1,-7.0,3.7,7.2,76.4*,0.0,-1.1
CN(CC(=O)Nn1cnnc1)S(=O)(=O)c1ccccc1,-3.2,-4.5,3.3,-1.2,.,.
CC1(C)COC(c2coc3ccccc3c2=O)OC1,.,2.9,.,-1.2,.,.
Cc1cc(C)cc(NC(=O)/C(C#N)=C/c2cn(CC(=O)NCc3ccco3)c3ccccc23)c1,.,5.0,.,52.1*,26.0*,23.6*
CC(=O)c1cc(C)ccc1OC(=O)c1ccco1,-1.5,5.6,11.1,11.1*,-0.7,1.7
Brc1ccc2[nH]c3c(N4CCc5ccccc5C4)ncnc3c2c1,2.8,14.4,33.0,-1.7,.,.
CCc1cc2c(CN3CCN(CCO)CC3)cc(=O)oc2cc1O,4.0,-3.2,11.1,10.6,0.8,3.6
O=c1oc2ccccc2cc1-c1nc2c(s1)CCc1ccccc1-2,.,24.6,.,10.4*,3.5,2.3
SMILES,S1P2 ag,GALR2 antag,S1P2 blocker,GALR2 ag,GALR2 agon conf,BLA act counter
N#C/C(=C\c1cn(CCOc2ccccc2F)c2ccccc12)C(=O)NCc1cccs1,.,2.7,.,9.2*,1.9,1.1
CC(=O)O[C@H]1C[C@@]2(C)[C@@H](C[C@@H](O)[C@H]3[C@@]4(C)CC[C@@H](O)[C@@H](C)C4CC[C@@]32C)/C1=C(\CCC=C(C)C)C(=O)O (stereo partly drawn),.,-2.3,.,0.9,.,.
Cc1nn2cc(-c3ccc(Cl)cc3)nc2s1,-4.8,6.3,25.9,9.8,-0.5,-2.3
Cc1ccc(SCc2ccc(C(=O)NCc3ccncc3)cc2)cc1,-7.5,4.7,15.4,-2.8,.,.
Cc1cc2c(cc1C)/C(=C\C(N)=O)NC(C)(C)C2,.,7.0,.,-0.9,.,.
Cc1ccc2[nH]c(O)c(N=NC(=O)C(C)n3cnc4ccccc4c3=O)c2c1 (stereo not drawn),.,5.9,.,1.0,.,.
O=C(NCCCCc1ccccc1)C12CN(Cc3ccccc3)CC1C(c1ccc([N+](=O)[O-])cc1)=NO2 (stereo not drawn),-4.8,-5.4,3.1,-1.0,.,.
COc1ccc(-c2n[nH]c(C)c2-c2cc(OC)ccc2O)cc1,-3.2,-9.9,-5.1,8.6,0.3,1.1
CCN(CC)c1ccc(NC(=O)Cn2c(C(C)NC(=O)c3ccccc3)nc3ccccc32)cc1 (stereo not drawn),.,-13.2,.,11.3*,-1.1,-3.4
O=C(c1cccc(S(=O)(=O)Nc2cccc(C(F)(F)F)c2)c1)N1CCCCC1,.,-0.8,.,-0.8,.,.
Cc1sc2ncnc(NCc3ccco3)c2c1C,-2.7,5.6,-8.9,0.3,.,.

# Screening results as filed in PubChem.
